This passage reports outcome and AC50 results from PubChem BioAssay (EPA / NIEHS).

Assay [1] can be described thus: ATG_CRE_CIS: Attagene CIS-FACTORIAL HepG2 Assay for human cAMP Responsive Element (CRE) binding protein 3 (AID 2282926). The note with it: HepG2 CRE cis-reporter, Attagene multiplexed mRNA; actives raise or lower the signal. The procedure, abridged: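 HepG2 cells transiently transfected with cis-element-driven multiple reporter transcription units; CRE reporter mRNA measured 24 h after dosing by RT-PCR, 6-FAM labelling, HpaI digestion and capillary electrophoresis. Bidirectional fit versus DMSO baseline.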

The target of assay [2] is CCAAT/enhancer-binding protein beta (Homo sapiens) (UniProt P17676). In words: ATG_C_EBP_CIS: Attagene CIS-FACTORIAL HepG2 Assay for human CCAAT/Enhancer Binding Protein (C/EBP) beta (AID 2282927). The note with it: HepG2 Attagene cis-factorial transcription factor reporter; actives raise or lower the signal. The procedure, abridged:
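Transiently transfected HepG2 (MRTU library, endogenous TF-driven promoters); 24 h dosing; total RNA → oligo(dT) RT → PCR → 6-FAM primer extension → HpaI digest → CE; fit bidirectionally vs DMSO.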

The nature of assay [3]: ATG_CMV_CIS: Attagene CIS-FACTORIAL HepG2 Assay for human CMV (Internal Marker) (AID 2282928).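 Also: endpoint acts as a background internal control marker rather than a target.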 To be noted: HepG2 CMV promoter reporter, transcription factor profiling; actives raise or lower the signal. The procedure, abridged: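 CMV internal-marker background readout in transiently transfected HepG2 cells bearing cis-regulated reporter units. Reporter mRNA is measured 24 h after dosing by RT-PCR and capillary electrophoresis, with bidirectional fitting against DMSO.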

Assay [4] deals with Aryl hydrocarbon receptor (Homo sapiens) (UniProt P35869). As to the kind of experiment: ATG_Ahr_CIS: Attagene CIS-FACTORIAL HepG2 Assay for human Aryl Hydrocarbon Receptor (Ahr) (AID 2282930). To be noted: HepG2 AhR cis-factorial reporter transcription; actives raise or lower the signal. The procedure, abridged: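 Read-out: reporter mRNA quantified by RT-PCR with fluorescent primer extension and capillary electrophoresis. Human HepG2 liver cells carried transfected cis-promoter reporter units and were exposed to chemical for 24 h; gain or loss fitted relative to DMSO.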

Assay [5] in a line: ATG_AP_1_CIS: Attagene CIS-FACTORIAL HepG2 Assay for human Activator Protein 1 (AP-1) (AID 2282931). To be noted: HepG2 Attagene cis-factorial AP-1 reporter mRNA; actives raise or lower the signal. The procedure, abridged: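 We transfected HepG2 cells transiently with a set of cis-regulated reporter transcription units, dosed them for 24 h, and quantified reporter mRNA via RT-PCR and capillary electrophoresis, scoring gain or loss of signal relative to DMSO.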

Assay [6] in a line: ATG_AP_2_CIS: Attagene CIS-FACTORIAL HepG2 Assay for human Activator Protein 2 (AP-2) (AID 2282932). To be noted: HepG2 AP-2 cis-reporter, Attagene transcription factor profiling; actives raise or lower the signal. The procedure, abridged:
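HepG2 cells transiently transfected with cis-element reporter units and exposed for 24 h. Reporter mRNA measured by RT-PCR, FAM labelling, HpaI digestion and capillary electrophoresis. Changes in either direction fitted relative to DMSO.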

Assay [7] in a line: ATG_BRE_CIS: Attagene CIS-FACTORIAL HepG2 Assay for human Bone Morphogenetic Protein (BMP) Response Element (BRE) (AID 2282933). The note with it: HepG2 BMP response element reporter, Attagene transcription factor profiling; actives raise or lower the signal. The procedure, abridged:
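After a 24 h chemical treatment, transiently transfected HepG2 cells were lysed for RNA; reporter transcripts were quantified by fluorescent RT-PCR and capillary electrophoresis, normalised to DMSO.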

For assay [8], the target named is Retinoic acid receptor alpha (Homo sapiens) (UniProt P10276). In words: ATG_DR5_RAR_CIS: Attagene CIS-FACTORIAL HepG2 Assay for human Retinoic Acid Receptor Alpha (RARE), DR5 submotif (AID 2282934). To be noted: HepG2 Attagene cis-factorial RARE DR5 reporter, mRNA; actives raise or lower the signal. The procedure, abridged:
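Read-out: DR5-driven reporter transcript measured by RT-PCR, 6-FAM primer extension, HpaI digest and capillary electrophoresis. Human HepG2 liver cells carry transiently transfected cis-element reporter constructs; dosing lasts 24 h. Gain or loss of signal fitted against DMSO baseline.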

Assay [9] deals with Transcription factor E2F1 (Homo sapiens) (UniProt Q01094). In words: ATG_E2F_CIS: Attagene CIS-FACTORIAL HepG2 Assay for human E2F Transcription Factor 1 (AID 2282935). To be noted: HepG2 Attagene cis-reporter, E2F reporter RNA transcripts; actives raise or lower the signal. The procedure, abridged: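 Endogenous E2F1 activity read through cis-promoter reporter units transfected into HepG2. After 24 h compound treatment, reporter mRNA measured by RT-PCR, HpaI digestion and capillary electrophoresis. Bidirectional fit versus DMSO.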

A short description of assay [10]: ATG_E_Box_CIS: Attagene CIS-FACTORIAL HepG2 Assay for human Enhancer Box (E-box) (AID 2282936). To be noted: HepG2 E-box cis-reporter transcription, actives raise or lower the signal. The procedure, abridged: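 HepG2 cells transiently transfected with multiplexed cis-element reporter units, dosed 24 h; reporter mRNA quantified by RT-PCR, 6-FAM labelling, HpaI digestion and capillary electrophoresis. E-box (USF1) signal fitted bidirectionally vs DMSO.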

The nature of assay [11]: ATG_M_61_CIS: Attagene CIS-FACTORIAL HepG2 Assay for M61 Transcription Factor (Internal Marker) (AID 2282937). To be noted: HepG2 Attagene CIS-FACTORIAL M61 internal marker reporter; actives raise or lower the signal. The procedure, abridged:
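Multiplexed reporter mRNA assay, HepG2 human hepatoma cells, 24 h treatment. Signal: FAM-labelled, HpaI-digested RT-PCR fragments by CE. Fit: bidirectional, baseline DMSO.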

Assay [12] is described as follows: ATG_EGR_CIS: Attagene CIS-FACTORIAL HepG2 Assay for human Early Growth Response 1 (EGR1) (AID 2282938). To be noted: HepG2 Attagene CIS-FACTORIAL EGR reporter mRNA; actives raise or lower the signal. The procedure, abridged: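 Multiplexed cis-reporter system in human hepatoma HepG2 cells, transiently transfected. Cells are dosed for 24 h; reporter transcripts are amplified, fluorescently tagged and sized by capillary electrophoresis, with DMSO as negative control.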

Assay [13] in a line: ATG_M_19_CIS: Attagene CIS-FACTORIAL HepG2 Assay for M19 Transcription Factor (Internal Marker) (AID 2282939). To be noted: HepG2 Attagene CIS-FACTORIAL M19 internal marker reporter; actives raise or lower the signal. The procedure, abridged:
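In this multiplexed cell assay, transiently transfected HepG2 reporter units report endogenous transcription-factor activity; after 24 hours of treatment, labelled reporter cDNA fragments are quantified by capillary electrophoresis and fitted bidirectionally against DMSO.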

Assay [14] deals with Hepatocyte nuclear factor 3-beta (Homo sapiens) (UniProt Q9Y261). In words: ATG_FoxA2_CIS: Attagene CIS-FACTORIAL HepG2 Assay for human Forkhead box A2 (FOXA2) (AID 2282942). To be noted: HepG2 cis-reporter transcription factor activity, 24 h; actives raise or lower the signal. The procedure, abridged: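 Multiplexed cis-element reporter assay in transiently transfected HepG2. Twenty-four hours post-dosing, RNA was reverse-transcribed, amplified, FAM-labelled, HpaI-digested and separated by CE. Activity gain or loss relative to DMSO.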

Assay [15] is described as follows: ATG_FoxO_CIS: Attagene CIS-FACTORIAL HepG2 Assay for human Forkhead box O (FoxO) (AID 2282943). The note with it: HepG2 Attagene cis-reporter, FoxO element, mRNA; actives raise or lower the signal. The procedure, abridged: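 Read-out: fluorescence of 6-FAM-labelled reporter cDNA fragments resolved by capillary electrophoresis. Transiently transfected HepG2 cells were dosed for 24 h; activity fitted in both directions relative to DMSO controls.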

Assay [16] in a line: ATG_GATA_CIS: Attagene CIS-FACTORIAL HepG2 Assay for human GATA Binding Protein (AID 2282944). The note with it: HepG2 GATA cis-element reporter, Attagene multiplex mRNA; actives raise or lower the signal. The procedure, abridged: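 Measures endogenous transcription factor-driven reporter mRNA in HepG2 cells transiently carrying cis-regulated constructs. 24 h dosing; RNA via oligo(dT) reverse transcription, PCR, HpaI digestion, capillary electrophoresis; fitted relative to DMSO.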

Assay [17] can be described thus: ATG_GLI_CIS: Attagene CIS-FACTORIAL HepG2 Assay for human Zinc Finger Protein GLI1 (AID 2282945). The note with it: HepG2, Attagene cis-factorial reporter mRNA, GLI element; actives raise or lower the signal. The procedure, abridged:
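Transiently transfected HepG2 cells report endogenous transcription factor activity via cis-element-driven reporter units. After 24 h compound exposure, reporter mRNA was measured by RT-PCR with capillary electrophoresis; bidirectional fitting against DMSO baseline.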

Assay [18] can be described thus: ATG_ERE_CIS: Attagene CIS-FACTORIAL HepG2 Assay for Estrogen Response Element (ERE) (AID 2282940). The note with it: HepG2 ERE cis-reporter, Attagene RNA transcript; actives raise or lower the signal. The procedure, abridged: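 Measuring endogenous transcription factor output, the assay doses transfected HepG2 cells for 24 hours and quantifies reporter transcripts by fluorescent RT-PCR and capillary electrophoresis, with DMSO as baseline.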

Assay [19] in a line: ATG_Ets_CIS: Attagene CIS-FACTORIAL HepG2 Assay for human Erythroblast Transformation Specific (ETS) (AID 2282941). To be noted: HepG2 ETS cis-reporter transcription, actives raise or lower the signal. The procedure, abridged: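 HepG2 cells transfected with multiple cis-regulated reporter units measuring endogenous ETS-driven transcription, 24 h after dosing. Reporter mRNA quantified by RT-PCR with capillary electrophoresis; bidirectional fit relative to DMSO.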

The nature of assay [20]: ATG_DR4_LXR_CIS: Attagene CIS-FACTORIAL HepG2 Assay for human Liver X Receptor (LXR), DR4 submotif (AID 2282929). The note with it: HepG2 Attagene DR4 cis-reporter, mRNA transcription; actives raise or lower the signal. The procedure, abridged: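 Transiently transfected HepG2 liver cells; cis-regulated reporters; 24 h dosing. RT-PCR plus CE read-out of reporter mRNA. DMSO baseline, bidirectional curve fitting.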

Structures are written as SMILES. The source made the active and inactive calls. The calls were made as follows: active = hit-call score of the fitted dose curve at least 0.9, where 1 is the maximum; inactive = score below 0.9.

Chain of Aryl hydrocarbon receptor (Homo sapiens) (P35869 whole entry, looked up): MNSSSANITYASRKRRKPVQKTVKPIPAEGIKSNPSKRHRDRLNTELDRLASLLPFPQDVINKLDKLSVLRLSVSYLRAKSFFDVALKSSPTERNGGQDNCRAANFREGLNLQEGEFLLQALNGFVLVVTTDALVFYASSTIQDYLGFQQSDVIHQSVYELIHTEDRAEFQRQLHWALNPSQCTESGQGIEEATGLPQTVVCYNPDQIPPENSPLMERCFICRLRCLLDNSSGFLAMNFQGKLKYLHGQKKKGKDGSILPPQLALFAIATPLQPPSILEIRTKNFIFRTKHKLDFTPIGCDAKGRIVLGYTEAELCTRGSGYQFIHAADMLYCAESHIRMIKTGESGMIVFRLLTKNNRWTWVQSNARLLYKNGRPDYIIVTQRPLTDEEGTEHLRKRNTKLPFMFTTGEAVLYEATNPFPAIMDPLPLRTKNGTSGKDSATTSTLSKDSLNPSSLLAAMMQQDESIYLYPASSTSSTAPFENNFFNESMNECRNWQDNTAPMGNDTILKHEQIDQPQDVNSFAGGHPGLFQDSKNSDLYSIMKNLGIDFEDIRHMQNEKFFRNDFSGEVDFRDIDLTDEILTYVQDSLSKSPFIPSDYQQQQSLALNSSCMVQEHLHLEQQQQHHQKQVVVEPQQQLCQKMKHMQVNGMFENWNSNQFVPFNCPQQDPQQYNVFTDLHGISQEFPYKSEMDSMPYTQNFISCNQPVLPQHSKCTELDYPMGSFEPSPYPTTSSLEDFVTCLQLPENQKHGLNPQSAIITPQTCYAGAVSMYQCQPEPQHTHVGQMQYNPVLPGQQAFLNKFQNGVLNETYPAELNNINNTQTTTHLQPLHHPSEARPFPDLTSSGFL
Chain of CCAAT/enhancer-binding protein beta (Homo sapiens) (P17676 whole entry, looked up): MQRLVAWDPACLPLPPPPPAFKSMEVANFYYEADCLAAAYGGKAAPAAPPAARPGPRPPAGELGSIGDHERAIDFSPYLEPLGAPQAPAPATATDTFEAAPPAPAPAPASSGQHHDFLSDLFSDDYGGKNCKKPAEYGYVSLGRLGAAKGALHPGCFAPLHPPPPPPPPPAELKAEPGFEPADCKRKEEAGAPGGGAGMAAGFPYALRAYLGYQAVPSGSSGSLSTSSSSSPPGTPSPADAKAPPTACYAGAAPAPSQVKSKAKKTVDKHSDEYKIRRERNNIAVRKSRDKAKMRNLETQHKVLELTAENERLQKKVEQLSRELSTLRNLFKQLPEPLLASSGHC
Chain of Hepatocyte nuclear factor 3-beta (Homo sapiens) (Q9Y261 whole entry, looked up): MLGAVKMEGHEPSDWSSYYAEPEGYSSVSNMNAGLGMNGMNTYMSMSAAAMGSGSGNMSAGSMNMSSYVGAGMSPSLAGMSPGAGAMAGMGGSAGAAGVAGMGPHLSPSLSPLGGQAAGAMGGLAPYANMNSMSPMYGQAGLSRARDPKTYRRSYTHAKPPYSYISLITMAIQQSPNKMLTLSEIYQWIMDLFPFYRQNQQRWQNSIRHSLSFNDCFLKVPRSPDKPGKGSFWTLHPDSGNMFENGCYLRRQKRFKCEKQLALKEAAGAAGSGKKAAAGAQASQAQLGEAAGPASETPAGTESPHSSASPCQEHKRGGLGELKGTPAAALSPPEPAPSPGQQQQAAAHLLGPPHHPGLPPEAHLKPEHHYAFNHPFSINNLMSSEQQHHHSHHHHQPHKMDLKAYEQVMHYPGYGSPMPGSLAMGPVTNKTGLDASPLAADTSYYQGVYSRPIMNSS
Chain of Retinoic acid receptor alpha (Homo sapiens) (P10276 whole entry, looked up): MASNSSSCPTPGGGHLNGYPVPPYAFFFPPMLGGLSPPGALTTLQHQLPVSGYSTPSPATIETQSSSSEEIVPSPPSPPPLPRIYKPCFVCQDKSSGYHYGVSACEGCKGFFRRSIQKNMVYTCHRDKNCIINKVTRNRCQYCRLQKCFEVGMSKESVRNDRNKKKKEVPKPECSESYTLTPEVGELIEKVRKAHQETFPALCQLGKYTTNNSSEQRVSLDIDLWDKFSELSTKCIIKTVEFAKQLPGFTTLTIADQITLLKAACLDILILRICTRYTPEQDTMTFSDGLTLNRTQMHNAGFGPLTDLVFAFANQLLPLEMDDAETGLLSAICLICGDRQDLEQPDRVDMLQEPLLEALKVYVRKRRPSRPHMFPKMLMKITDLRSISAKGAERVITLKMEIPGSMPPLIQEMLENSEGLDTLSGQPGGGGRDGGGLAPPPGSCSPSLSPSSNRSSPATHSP
Chain of Transcription factor E2F1 (Homo sapiens) (Q01094 whole entry, looked up): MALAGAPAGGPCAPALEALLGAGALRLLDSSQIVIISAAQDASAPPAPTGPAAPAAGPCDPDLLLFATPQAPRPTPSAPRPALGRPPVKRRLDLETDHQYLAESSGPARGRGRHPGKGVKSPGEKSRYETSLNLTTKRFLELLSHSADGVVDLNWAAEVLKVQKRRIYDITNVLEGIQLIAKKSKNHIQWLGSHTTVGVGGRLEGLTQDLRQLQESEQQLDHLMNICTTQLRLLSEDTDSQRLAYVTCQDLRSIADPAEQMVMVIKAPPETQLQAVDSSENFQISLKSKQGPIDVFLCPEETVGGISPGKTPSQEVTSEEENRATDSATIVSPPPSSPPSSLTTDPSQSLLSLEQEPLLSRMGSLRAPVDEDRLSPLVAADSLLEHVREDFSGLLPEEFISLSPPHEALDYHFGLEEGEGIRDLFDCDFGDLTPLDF

Take `CC1(C)C(=O)N(Br)C(=O)N1Cl`: the result in assay [1], in assay [2], in [3], in assay [4], in assay [5] and in assay [6] was inactive. The compound was called inactive in [7], in assay [8], in [9], in assay [10], in assay [11] and in assay [12]. The compound was classed as inactive in [13], in assay [14], in assay [15], in assay [16] and in [17].

With `O=C1O[C@@H]2[C@@H](O)[C@H](O)O[C@@H]2[C@H]1O`, the compound was classed as inactive in [1], in assay [2], in assay [3], in [4], in assay [5] and in [6]. Moreover, the compound was called inactive in assay [7], in assay [9], in assay [10], in [11], in assay [12] and in [13]. Further, the outcome in assay [18], in [19], in [14], in [15], in assay [16] and in assay [17] was inactive.

For the compound `C=C(C)[C@@H]1CCC2=CC(=O)C[C@@H](C)[C@]2(C)C1`, the result in [1], in assay [2], in [3], in assay [4], in [6] and in [10] was inactive. The result in assay [12], in assay [13], in assay [18], in [19], in [14] and in assay [15] was inactive. Besides, the result in [16] and in assay [17] was inactive. The AC50 (usually the concentration giving half of the maximal activity seen) in [5] was 53.4 µM (active); in assay [7], 116 µM (active).

For `CC1CCC2CC1C2(C)C` (stereo not given), the compound was called inactive in [1], in assay [2], in [3], in [20], in assay [6] and in assay [7]. The result in assay [10], in [11], in assay [12], in [13], in [19] and in [14] was inactive. In addition, the compound was called inactive in [15] and in assay [17].

For the compound `c1ccc2c(c1)c1cccc3ccc4cccc2c4c31`, the compound was called inactive in assay [1], in assay [2], in [3], in assay [4], in assay [5] and in [6]. The compound was classed as inactive in assay [7], in assay [9], in assay [10], in assay [11], in assay [12] and in [13]. The result in assay [18], in [19], in assay [14], in assay [15], in [16] and in assay [17] was inactive.

As to `CCCCCOC(=O)CCC`, the call in assay [1], in assay [2], in assay [3], in assay [4], in assay [5] and in assay [6] was inactive. Moreover, the call in assay [7], in assay [8], in assay [9], in [10], in assay [12] and in assay [13] was inactive. For the same compound, the outcome in assay [19], in [14], in assay [15], in assay [16] and in [17] was inactive.

With `C=C(C)C(=O)NCCCN(C)C`, the outcome in assay [1], in assay [2], in assay [3], in [20], in [6] and in assay [7] was inactive. The outcome in assay [9], in assay [10], in [12], in assay [13], in assay [19] and in assay [14] was inactive. Besides, the compound was called inactive in [15], in [16] and in [17].

For `CC(C)C[C@H]1C(=O)N2CCC[C@H]2[C@]2(O)O[C@](NC(=O)[C@@H]3C=C4c5cccc6[nH]c(Br)c(c56)C[C@H]4N(C)C3)(C(C)C)C(=O)N12`, the result in assay [1], in [2], in [3], in assay [5], in [6] and in [7] was inactive. Further, the compound was called inactive in [8], in assay [9], in assay [10], in assay [11], in [19] and in [14]. Also, the result in [15] and in [17] was inactive. Besides, the AC50 in assay [12] was 1.65 µM (active).
